HTT promoter inh: inhibitors of huntingtin promoter activity. HEK293 HTT promoter firefly luciferase reporter, 24 h. Potency, µM (series often up to 57.5 µM), without a hit: top-dose activity change, negative = inhibition, actives largely listed as inhibitors. 0.93% of 48,000 active. AID 1508623; note: nearly all actives have a fitted effect of over 50% in size
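HEK293 luciferase promoter-reporter cells (2,500/well) plated 24 h, then compounds added at up to 57.5 uM final for 24 h at 37 °C. Firefly luminescence by Dual-Glo, normalized to vehicle (0%) and zero RLU (-100%).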
HTT-AS act: activators of huntingtin-antisense promoter activity; Potency, µM (highest dose often 57.5 µM), without a hit: at the highest dose activity change, positive = activation, usual class: activators; HEK293 HTT-AS promoter firefly luciferase reporter, 24 h; response scale: percent change from vehicle, -100% = no light; 0.24% of 48,000 active; note: nearly all actives have a fitted effect of over 55% in size
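Firefly luciferase signal from promoter-reporter HEK293 cells was scaled between vehicle (0%) and zero RLU (-100%). Compounds were tested at final concentrations of up to 57.5 uM over 24 h at 37 degrees C. PTC124 at 50 uM final served as control inhibitor.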
GALC G270D act: galactocerebrosidase G270D activity enhancement, cell-based; P54803; 145M-Twi-hGALC-G270D cells (Twitcher mouse brain line with human GALC G270D), HMU-beta-Gal fluorescence, 48 h; Potency, µM (highest dose often 57.5 µM), most hits filed as activators; 0.1% of 45,000 active; AID 1159614; note: 0% is about no effect; nearly all actives have a fitted effect of over 65% in size
Target sequence (P54803 whole entry G286D): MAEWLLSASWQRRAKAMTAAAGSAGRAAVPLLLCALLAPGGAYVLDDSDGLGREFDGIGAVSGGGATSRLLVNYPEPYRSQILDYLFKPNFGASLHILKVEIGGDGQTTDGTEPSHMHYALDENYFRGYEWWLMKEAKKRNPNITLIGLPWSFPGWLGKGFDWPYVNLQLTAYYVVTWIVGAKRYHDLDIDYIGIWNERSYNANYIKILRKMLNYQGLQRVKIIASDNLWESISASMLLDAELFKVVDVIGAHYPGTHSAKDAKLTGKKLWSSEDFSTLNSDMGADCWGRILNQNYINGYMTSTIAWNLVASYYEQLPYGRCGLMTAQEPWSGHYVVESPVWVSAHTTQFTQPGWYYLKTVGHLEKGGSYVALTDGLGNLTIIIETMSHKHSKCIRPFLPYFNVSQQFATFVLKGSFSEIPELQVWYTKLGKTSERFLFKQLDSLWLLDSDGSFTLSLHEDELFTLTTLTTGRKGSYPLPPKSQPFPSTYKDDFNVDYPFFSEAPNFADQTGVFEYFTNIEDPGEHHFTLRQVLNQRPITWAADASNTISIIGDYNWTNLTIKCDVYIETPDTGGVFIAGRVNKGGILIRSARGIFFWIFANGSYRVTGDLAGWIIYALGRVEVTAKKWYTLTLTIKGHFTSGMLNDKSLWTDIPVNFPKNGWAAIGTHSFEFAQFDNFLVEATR
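Fluorogenic HMU-b-Gal hydrolysis (0.1 mM final, pH 5.2 citrate-phosphate with 1 mg/mL sodium taurocholate; carbonate stop buffer) measures mutant GALC activity after compound treatment of live 145M-Twi Twitcher brain cells stably carrying human GALC-G270D, with wild-type GALC line alongside; activation sought.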
FH mod: Identification of activators of human fumarate hydratase by quantitative high-throughput screening; Fumarate hydratase, mitochondrial (Homo sapiens), P07954; FH coupled MDH/diaphorase resazurin fluorescence, 15 min; Potency, µM (doses to about 79.9 µM), without a hit: at the highest dose activity change, negative = inhibition, most hits filed as inhibitors; 0.22% of 54,000 active; AID 1347055, 2019; note: % is set by controls: 0 for no effect and ±100 for the full control effect; the screen sought activators but most active calls are inhibition curves; nearly all actives have a fitted effect of over 45% in size
* hit, by the source's call; i = inactive; ? = inconclusive; / = no result shown; [ ] = dose if it differs, or a comment. An excerpt weighted towards active compounds, which were near 1.3% of everything screened. Calls come from the whole dose curve; as a rule, active = well fitted curve in the direction sought with a large enough effect; inconclusive = small, poorly fitted or top-dose-only effect, or another doubt; inactive = no such curve, though single readings can be large; an effect the other way counts as inactive or inconclusive. Potency is the fitted concentration of half-maximal effect.

SMILES	HTT promoter inh	HTT-AS act	GALC G270D act	FH mod
CCOC(=O)c1oc2c(c1C)-c1nn(Cc3ccc(Cl)cc3)cc1CC2	?	-37.8%	i	31.6µM*[activator]
Cc1csc2nc(CCNS(=O)(=O)c3ccccc3)cn12	6.8%	-7.3%	i	1.4%
O=C(O)c1ccc2nc(-c3cc4cccc(O)c4oc3=O)[nH]c2c1	?	-61.9%	i	22.4µM*
CCOC(=O)C1CCCN(C(=O)Cn2ncc3c4ccccc4n(Cc4ccc(F)cc4)c3c2=O)C1 (configuration not stated)	-18.7%	-16.4%	i	-29.2%
COc1cc(CNc2ccc3[nH]c(=O)[nH]c3c2)cc(Cl)c1OCc1ccc(F)cc1	-12.7%	-13.2%	i	35.5µM*
CCN(CC)CCOc1ccc(Cc2ccccc2)cc1	-2.8%	5.4%	i	6.2%[53.3 µM]
COc1cc2ccccc2cc1C(=O)Nc1cc(-c2nc3ccccc3o2)ccc1C	16.5%	13.9%	i	-14.0%
COc1ccccc1CNC(=O)c1ccc(N2CCCC2)c(NC(=O)NCCC(C)C)c1	-23.6%	-3.1%	i	5.2%
Cc1ccc(CNC(=O)C(=O)NCC(c2cccnc2)N2CCN(c3ccccc3F)CC2)cc1 (configuration not stated)	14.1µM*	-48.2%	i	-7.4%
COC[C@H](NC(=O)c1cnc(C)s1)C(=O)N[C@@H](COC)C(=O)N[C@@H](Cc1ccccc1)C(=O)[C@@]1(C)CO1	?	-63.5%	/	9.1%[53.3 µM]
CC(=O)O/N=C1/C(c2c(O)[nH]c3cc(Br)ccc23)=Nc2ccccc21	/	/	/	-3.1%
Cc1cccc(-c2noc(-c3ccc(N4CCCC4)c([N+](=O)[O-])c3)n2)c1	?	-67.9%	i	-3.3%
CCOc1ccc(S(=O)(=O)N(C(C)=O)c2ccc3oc(C)c(C(=O)OC)c3c2)cc1	2.51µM*	-79.1%	i	?
CC(C)CCNC(=O)c1c[nH]c2ccc(S(=O)(=O)Nc3cccc(C(F)(F)F)c3)cc2c1=O	?	-40.1%	i	-19.2%
O=C(Nc1ccc(Br)cc1)c1ccc(Br)c(S(=O)(=O)N2CCCCC2)c1	12.6µM*	-26.3%	i	-15.2%
COC(=O)C(NC(=O)CCc1c(C)nc2cc(-c3cccc(F)c3)nn2c1C)C(C)C (configuration not stated)	11.2µM*	-65.7%	i	-2.5%
Cc1ccc(OCC(=O)Nc2cccc(-c3nc4ccccc4o3)c2C)cc1C	?	-55.1%	i	-0.5%
COc1ccc(Cl)cc1NC(=O)c1sc2nc(-c3ccc(OC)c(OC)c3)ccc2c1N	?	-33.0%	11.2µM*	-3.2%
Cc1ccccc1C(=O)N1CC(=O)Nc2ccc(Cl)cc2C1c1ccccc1 (configuration not stated)	-26.3%	-11.9%	i	-4.4%
COC(=O)C1=C(C)N=C2SCCC(=O)N2C1c1ccc(OCc2ccccc2)c(OC)c1 (configuration not stated)	-18.1%	-9.7%	i	-11.2%
COc1ccc(OC)c(-n2cnc3cc(C(=O)NC4CCCCCC4)ccc32)c1	-3.1%	1.8%	i	-1.8%
COc1ccc(/C=C/C(=O)Nc2ccccc2C(=O)O)cc1OC	/	/	/	-6.9%
Cc1ccc(OCC(=O)Nc2ccccc2C(=O)OCc2cc(=O)n3ccsc3n2)cc1	42.0%	21.2%	i	-0.1%

Screens: PubChem BioAssay, National Center for Advancing Translational Sciences (NCATS)
